# Assay results: PMC5540273 (PLoS ONE, 2017)
# Assays:
# Settings in all cases: concentration: 1 μM, replicates: in singlicate; n = 1
# ROCK1 = tested on: ROCK1
# ROCK2 = tested on: ROCK2
# ROS1 = tested on: ROS1
# [1] = tested on: RPS6KA4(Kin.Dom.1-N-terminal)
# [2] = tested on: RPS6KA4(Kin.Dom.2-C-terminal)
# [3] = tested on: RPS6KA5(Kin.Dom.1-N-terminal)
# [4] = tested on: RPS6KA5(Kin.Dom.2-C-terminal)
# [5] = tested on: T1, RSK1(Kin.Dom.1-N-terminal)
# T1 construct: gene RPS6KA1
# [6] = tested on: T2, RSK1(Kin.Dom.2-C-terminal)
# T2 construct: gene RPS6KA1
# [7] = tested on: T3, RSK2(Kin.Dom.1-N-terminal)
# T3 construct: gene RPS6KA3
# 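Also: KINOMEscan kinase panel screen.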
SMILES,%Inh (ROCK1) [%],%Inh (ROCK2) [%],%Inh (ROS1) [%],%Inh [1] [%],%Inh [2] [%],%Inh [3] [%],%Inh [4] [%],%Inh [5] [%],%Inh [6] [%],%Inh [7] [%]
COc1cccc(NC(=O)NC2CCN(c3ccnc(Nc4ccc(F)cc4)n3)C2)c1 (centres unmarked) [GSK1379721],0,5,0,0,0,0,12,15,25,4
COc1ccccc1-c1ccc2c(NC(=O)C3CC3)n[nH]c2n1 [SB-711239],23,6,10,9,0,13,12,11,0,0
Cc1nnc(-c2ccc3occ(-c4ccc(S(C)=O)cc4)c3c2)[nH]1 (centres unmarked),20,0,0,0,11,0,15,9,33,13
COc1ccc(Nc2nccc(NCCNC(=O)Nc3ccccc3F)n2)cc1 [GSK1379901],30,44,24,14,0,14,27,16,0,1
CC(C)(C)c1ccc(C(=O)Nc2cn3cc(-c4cccnc4)ccc3n2)cc1,0,7,0,15,0,0,6,19,42,17
COc1ccccc1CNC(=O)c1cc(C(=O)c2ccccc2C)c[nH]1 [GSK364507],12,10,0,5,0,5,21,25,0,4
Cc1ccc(C(=O)Nc2ccc(Nc3ccnc4cc(-c5ccccn5)ccc34)cc2O)cc1.Cl [GW440146],13,19,16,20,0,16,0,6,0,0
Cc1c(Cn2ccn3c(=O)cc(N4CCOCC4)nc23)cccc1C(F)(F)F [GSK2289044],0,0,8,0,0,6,11,0,0,0
O=C(Nc1ccccc1)Nc1cccc(Oc2ccc3nccn3n2)c1,0,0,0,43,0,0,0,0,0,0
COc1ccc(Nc2nccc(-c3cccc(NC(=O)c4cc5cc(F)ccc5[nH]4)c3)n2)cc1 [GSK1229782],48,35,34,21,0,6,14,13,5,21
Nc1ncnc2[nH]c(-c3ccccc3)nc12 [AH5015],11,14,0,15,0,5,0,15,0,15
Cc1csc(-c2nc(Nc3ccncc3)c3ccccc3n2)n1 [GW869640],65,18,22,52,17,13,16,0,22,42
Cl.Oc1ccc(-c2nc(-c3ccccc3)[nH]c2-c2ccncc2)cc1 [SB-428218],70,61,0,0,0,0,11,30,0,6
Cn1ccc2ncnc(Oc3ccc(NC(=O)Nc4ccccc4)cc3)c21,0,24,15,21,0,0,2,0,0,0
O=C(Nc1n[nH]c2nc(-c3nccs3)c(Br)cc12)C1CC1 [SB-742251],36,24,0,0,0,0,11,9,0,11
Cn1ccc2ncnc(Oc3cccc(C(=O)Nc4ccccc4)c3)c21,0,16,4,0,18,19,0,0,9,0
Cn1ccc2ncnc(Oc3ccc(Nc4nc5ccccc5[nH]4)cc3)c21,0,0,0,0,0,7,0,0,0,0
